phage Ecoli inh: E. coli growth loss with phage present. 0.26% of 360,000 active. growth absorbance. inhibition, % at 11.9 µM; in the data active = inhibition above about 11%
Tat export inh: E. coli Tat transport inhibition | E. coli MC4100 TorA-mCherry Tat export, fluorescence | inhibition, % at 10 µM | 0.036% of 340,000 active | AID 488895;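 active = mean replicate inhibition at least 50% and at least half of replicates individually reaching 50%; inconclusive = only one of the two criteria met; inactive = neither criterion met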;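 also: exported cargo escapes ClpAP degradation while cytoplasmic cargo is degraded and loses fluorescence; 0% = median of neutral control wells and 100% = median of NaSCN control wells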
E coli growth-1: counter-screen for AddAB inhibitors: E. coli growth inhibition; inhibition, % at 11.9 µM; 0.27% of 330,000 active; E. coli V3065 growth, OD600 absorbance, 18 h;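 active = inhibition above the campaign's mean inhibition across all tested compounds plus 3 SD, cut at about 9.9% in these data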;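 also: uninfected addAB+ strain grown without phage in ampicillin broth; 0% = DMSO wells and 100% = ciprofloxacin 0.95 µg/ml wells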
AddAB inh: less growth of phage-infected E. coli with AddAB | E. coli expressing H. pylori AddAB, absorbance growth | 0.29% of 330,000 active | inhibition, % at 11.9 µM; in the data active = inhibition above about 12%;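 also: 0% = vehicle wells of infected cells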
E coli growth-2: E. coli growth inhibition; 0.21% of 330,000 active; OD600 absorbance (test concentration not listed); Escherichia coli growth, OD600, 23 h; active compounds read low;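 active = OD600 absorbance below the run mean of sample wells minus 3.6 SD, in any replicate, cut at about 0.56 in these data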
AddAB confirm: confirmation screen: growth loss of phage-infected E. coli expressing H. pylori AddAB; shares compounds with AddAB inh; E. coli V3065 expressing H. pylori AddAB, T4 phage, OD; T4 phage with gene 2 nonsense mutations; inhibition, % at 11.9 µM; 64% of 880 active; AID 488942;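 active = mean inhibition above a set limit taken from the earlier primary screen, cut at about 13% in these data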;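 also: higher means less bacterial growth since AddAB block lets phage replicate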
RecBCD counter: reduces growth of phage-infected RecBCD+ E. coli, AddAB inhibitor counter-screen | inhibition, % at 11.9 µM | shares compounds with AddAB inh | E. coli V66 + mutant T4 phage, OD growth | AID 488955 | 73% of 880 active;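 active = mean inhibition above the mean of solvent-only control wells plus 3 SD, cut at about 4% in these data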;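 also: optical density read after an 18 h incubation at 37 °C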
Bact viability: counter-screen: bacterial growth inhibition | shares compounds with AddAB inh | inhibition, % at 11.9 µM | bacterial viability, absorbance (AddAB counterscreen) | 35% of 880 active | AID 488956; in the data active = inhibition above about 25%
RecBCD conf: growth loss of phage-infected V66 E. coli, RecBCD confirmation screen; shares compounds with phage Ecoli inh; E. coli V66 + T4 2- phage, growth OD; inhibition, % at 11.9 µM; 45% of 890 active; AID 651982;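 active = mean inhibition over triplicates exceeding the hit threshold derived in the original primary screen, cut at about 11% in these data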
Ecoli viability: bacterial viability inhibition counter-screen for RecBCD. shares compounds with phage Ecoli inh. E. coli viability, absorbance (OD) growth. inhibition, % at 11.9 µM. 29% of 890 active. AID 651983; in the data active = inhibition above about 20%;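 also: E. coli strain V66 grown with compound alone and no phage infection; 0% = bacteria with DMSO vehicle only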
AddAB counter: growth loss of phage-infected AddAB E. coli, RecBCD counter-screen; E. coli expressing H. pylori AddAB + T4 phage, OD growth; gene 2 mutant T4, recBCD-deleted host; shares compounds with phage Ecoli inh; 45% of 890 active; inhibition, % at 11.9 µM;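 active = mean inhibition above the solvent-only control wells' mean plus 3 SD, cut at about 22% in these data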;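 also: higher means less bacterial growth from phage killing when AddAB is blocked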
The depositor's hits bear a star; i = inactive; ? = inconclusive; · = no result given; ! = not confirmed by another sample. Shown are actives, neighbours in structure and some others; about 0.5% of the full set was active somewhere.

SMILES | phage Ecoli inh | Tat export inh | E coli growth-1 | AddAB inh | E coli growth-2 | AddAB confirm | RecBCD counter | Bact viability | RecBCD conf | Ecoli viability | AddAB counter
Cc1ccc(C(=O)Nc2nnc(-c3ccco3)o2)cc1C | -4 | -3 | -3 | 10 | 0.64 | · | · | · | · | · | ·
Cc1ccc(/C=C/C(=O)c2c(C)nc3ccccn23)cc1 | 12* | -1 | 2 | 2 | 0.68 | · | · | · | -2 | -3 | 1
Oc1c(C(Nc2ccccn2)c2ccccn2)ccc2cccnc12 (stereo unspecified) | 16* | 3 | 14* | 17* | 0.66 | 7 | 9.8* | 2 | 5 | 9 | 7
CN(C)CCCNC(=O)C(=NO)c1ccccc1 | · | · | · | · | 0.7 | · | · | · | · | · | ·
Fc1ccccc1-n1cn[nH]c1=S | 3 | 4 | 53* | 95* | 0.65 | 1 | -1 | -1 | · | · | ·
Cc1ccc(C(=O)NS(=O)(=O)c2ccc(N=NN(C)C)cc2)cc1 | 13* | -9 | 70* | 100* | 0.65 | 0 | -1 | -1 | 0 | 1 | -1
CC(=O)NC(c1ccccc1)c1cc(Cl)c2cccnc2c1O (stereo unspecified) | 13* | 23 | 18* | 17* | 0.63 | 11 | 15* | 4 | 5 | 9 | 10
CON=Cc1c(-c2ccccc2)nn(C)c1Cl | · | · | · | · | 0.73 | · | · | · | · | · | ·
O=c1[nH]cnc2c1ncn2[C@H]1CC[C@@H](CO)O1 | 101* | 8 | 98* | 97* | · | 98* | 96* | 98* | 98* | 100* | 99*
CC(CC(=O)Nc1ccccc1Cl)=NNC(=O)C(=O)NCCO | · | · | · | · | 0.63 | · | · | · | · | · | ·
O=C(NNc1ccccc1)c1ccccc1 | 4 | 5 | · | · | 0.68 | · | · | · | · | · | ·
O=C(CN1CCCc2ccccc21)N/N=C/c1c(O)ccc2ccccc12 | 8 | -6 | 11* | 15* | · | 2 | 5.3* | 0 | · | · | ·
N#Cc1c(NC(=O)c2ccccc2)sc2c1CCC2 | 3 | -6 | 1 | 5 | 0.73 | · | · | · | · | · | ·
COc1cc(Cc2cc(N)nc(N)n2)cc(OC)c1OC | 95* | -7 | 101* | 101* | 0.051* | 99* | 99* | 99* | 103* | 105* | 103*
CC1CN(C(C)CO)C(=O)c2cc(NS(=O)(=O)c3ccccc3)ccc2OC1CN(C)S(=O)(=O)c1cccs1 (stereo unspecified) | · | · | · | · | 0.69 | · | · | · | · | · | ·
N/C(=N\OC(=O)Nc1ccccc1)c1ncc([N+](=O)[O-])s1 | 5 | -15 | 9 | 12 | · | · | · | · | · | · | ·
CCOC(=O)c1ccc(-n2cccc2C=C2NC(=O)NC2=O)cc1 | · | · | · | · | 0.66 | · | · | · | · | · | ·
C[C@@H]1C[C@@H]2O[C@H]2C=CC=CC(=O)Cc2c(Cl)c(O)cc(O)c2C(=O)O1 | · | · | · | · | 0.7 | · | · | · | · | · | ·
Cc1nnc(NS(=O)(=O)c2ccc(N)cc2)s1 | 12* | -2 | 5 | 4 | 0.63 | · | · | · | 4 | 3 | 27*
COC(=O)C1=CC(C(=O)OC)C2C3=C(C(=O)[C@@]2(C)NC(=O)c2ccccc2)C(C)n2c(=O)n(C)c(=O)n2C3C1 (stereo partly specified) | · | · | · | · | 0.68 | · | · | · | · | · | ·
CCCC(=O)NC(c1ccc(C(C)C)cc1)c1ccc2cccnc2c1O (stereo unspecified) | 21* | -1 | 27* | 26* | · | 21* | 19* | 20 | 14* | 17 | 21
COc1cc(Cc2cnc(N)nc2N)cc(OC)c1OC | 101* | -28 | 100* | 99* | 0.064* | 98* | 100* | 100* | 101* | 102* | 101*
Nc1nc(Cl)nc2c1ncn2C1CCC(CO)O1 (stereo unspecified) | 3 | · | · | · | · | · | · | · | · | · | ·
Nc1nc(N)c2cc(Sc3ccc4ccccc4c3)ccc2n1 | 63* | · | 102* | 98* | 0.079* | 98* | 72* | 94* | 70* | 65* | 95*
CCC(C)(C(=O)NC1CCCCC1)N(Cc1cccs1)C(=O)c1ccc(=O)[nH]c1 (stereo unspecified) | 12* | -4 | 3 | 5 | 0.65 | · | · | · | -5 | -4 | 2
SMILES | phage Ecoli inh | Tat export inh | E coli growth-1 | AddAB inh | E coli growth-2 | AddAB confirm | RecBCD counter | Bact viability | RecBCD conf | Ecoli viability | AddAB counter
CC(=O)NC(CC(=O)N(C)Cc1c(F)cccc1Cl)c1ccccc1 (stereo unspecified) | 1 | 5 | 3 | 2 | 0.69 | · | · | · | · | · | ·
CC(Sc1ccsc1[N+](=O)[O-])C(=O)NCc1ccco1 (stereo unspecified) | 6 | -4 | 7 | 14* | 0.69 | 23* | 2 | 11 | · | · | ·
Cc1onc(-c2ccccc2)c1C(=O)NC(=S)NNC(=O)c1ccccc1O | 24* | 2 | 25* | 24* | 0.62 | 25* | 24* | 25 | 14* | 17 | 29*
COc1cccc(-n2c(SCc3cc(=O)oc4cc(O)c(O)cc34)nc3ccccc3c2=O)c1 | 18* | 6 | 16* | 21* | 0.69 | 13* | 15* | 17 | 5 | 7 | 9
CCCC(=O)NC(c1ccc(N(C)C)cc1)c1ccc2cccnc2c1O (stereo unspecified) | 26* | 1 | 28* | 31* | · | 25* | 22* | 20 | 17* | 24* | 29*
Oc1ccc(N=Nc2ccc3c(c2)OCCO3)c2cccnc12 | 15* | 2 | 6 | 8 | 0.73 | · | · | · | 7 | 9 | 8
O=C(N/N=C/c1ccc(O)cc1O)c1ccc(CN2C(=O)c3cccc4cccc2c34)cc1 | 22* | 3 | 25* | 14* | · | 16* | 20* | 10 | 9 | 11 | 16
COc1nsnc1NS(=O)(=O)c1ccc(NC(=S)NC(=O)c2ccncc2)cc1 | 29* | 8 | 62* | 74* | 0.068* | 76* | 24* | 34* | 14* | 10 | 33*
O=C(NN=Cc1ccccc1F)NC12CC3CC(CC(C3)C1)C2 | · | · | · | · | 0.69 | · | · | · | · | · | ·
CCN(CC)S(=O)(=O)c1cccc(C(=O)N/N=C/c2ccc(O)c(O)c2O)c1 | 14* | 5 | 10 | 14* | · | · | · | · | 6 | 5 | 8
CCOC(=O)N1CCN(Cc2ccc(O)c3ncccc23)CC1 | 8 | · | 3 | 2 | 0.75 | · | · | · | · | · | ·
O=C(CNC(=O)C(=Cc1ccc(F)cc1)NC(=O)c1ccccc1)OCc1ccccc1 | · | · | · | · | 0.7 | · | · | · | · | · | ·
